# Source: PubChem (National Center for Advancing Translational Sciences (NCATS))
# Rab9 prom act – activates the Rab9 promoter. Potency, µM (highest dose often 9.22 µM), for inactives: at the top dose activation, negative = inhibition, usual class: activators. Huh7 Rab9 promoter-luciferase reporter, luminescence, 24 h. AID 485297. 320,000 tested, 2.8% active; note: % of control where 0% means no effect; nearly all actives have a fitted effect of over 60% in size
#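 Steps: seed 1500 Huh7 Rab9-luc cells per well, rest 2 h at 37 °C; add compound in DMSO; incubate 24 h; add luciferase reagent, 10 min ambient; read luminescence.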
# p53 reactivation – restores transcriptional activity of mutant p53 | H1299 p53-A138V BP100-luciferase reporter, luminescence, 24 h | Potency, µM (series often up to 92.2 µM), for inactives: at the top dose activity change, positive = activation, actives largely listed as activators | AID 504706 | 320,000 tested, 0.063% active; note: % of control where 0% means no effect; nearly all actives have a fitted effect of over 45% in size
#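 H1299 (p53-null), stable ts p53-A138V + BP100-Luc; 1000 cells/well, Opti-MEM/10% FBS; cpd 4 pt, 1:5; 24 h, 37 deg C, 5% CO2; detection reagent 10 min RT; luminescence.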
# ELG1 genotox – induces genotoxicity in HEK293T cells with luciferase-tagged ELG1. HEK293T ELG1-luciferase reporter, luminescence, 16 h. Potency, µM (highest dose often 46 µM), inactives show at the highest dose activity change, positive = activation, most hits filed as activators. 330,000 tested, 1.3% active. AID 504466; note: % of control where 0% means no effect; nearly all actives have a fitted effect of over 60% in size
#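 Reporter readout depends on ELG1 protein level, which increases with genetic stress. After 16 hr compound exposure at 37 °C, luciferase activity was quantified using ONE-Glo.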
# NPC1 prom act – NPC1 promoter activation | Huh7 NPC1 promoter luciferase reporter, 24 h | Potency, µM (series often up to 9.22 µM), without a hit: at the highest dose activation, most hits filed as activators | 320,000 tested, 2.4% active; note: % of control where 0% means no effect; nearly all actives have a fitted effect of over 60% in size
#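 In 1536-well qHTS, Huh7 cells harboring an NPC1 promoter–luciferase construct received compound for 24 h; activation was quantified by luminescence following luciferase reagent addition.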
# FLuc counter – inhibits or activates purified firefly luciferase, miR-21 counter-screen; P08659; purified FLuc, Km substrates, luminescence inhibition; Potency, µM (highest dose often 57.5 µM), for the others: at the top dose activity change, negative = inhibition, actives largely listed as inhibitors; 360,000 tested, 6.9% active; AID 588342;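 note: plate controls were vehicle for no effect and reference inhibitor for full effect; nearly all actives have a fitted effect of over 55% in size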
# Target sequence (P08659 whole entry, looked up): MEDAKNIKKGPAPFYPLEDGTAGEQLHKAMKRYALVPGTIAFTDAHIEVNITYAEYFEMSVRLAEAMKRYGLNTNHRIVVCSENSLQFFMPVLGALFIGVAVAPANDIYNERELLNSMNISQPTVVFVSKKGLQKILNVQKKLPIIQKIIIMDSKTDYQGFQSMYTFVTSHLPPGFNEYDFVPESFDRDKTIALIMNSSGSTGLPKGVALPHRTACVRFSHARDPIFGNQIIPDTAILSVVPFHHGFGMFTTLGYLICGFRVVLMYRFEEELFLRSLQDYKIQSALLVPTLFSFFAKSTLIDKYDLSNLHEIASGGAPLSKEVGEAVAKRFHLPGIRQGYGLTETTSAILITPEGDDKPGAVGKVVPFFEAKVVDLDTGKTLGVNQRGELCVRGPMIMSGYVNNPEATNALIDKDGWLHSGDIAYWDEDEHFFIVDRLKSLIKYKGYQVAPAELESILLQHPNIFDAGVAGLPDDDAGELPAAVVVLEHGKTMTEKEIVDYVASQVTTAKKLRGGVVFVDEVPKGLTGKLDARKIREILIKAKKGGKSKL
#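 Biochemical qHTS of compounds, final roughly 60 µM downward over six points, against 10 nM purified firefly luciferase using Km concentrations of substrates (10 uM D-luciferin, 10 uM ATP) in Tris acetate pH 7.5 buffer; luminescence output.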
# SMN2 splice enh – enhancers of SMN2 splice variant expression. HEK293 SMN2-luciferase splicing reporter, luminescence, 30-36 h. AID 1458. Potency, µM (doses to about 46.1 µM), for inactives: top-dose activity change, positive = activation, most hits filed as activators. 210,000 tested, 2.8% active; note: % of control where 0% means no effect; nearly all actives have a fitted effect of over 55% in size
#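 HEK293 cells carry an SMN2 […]–luciferase reporter in which exon 7 inclusion puts luciferase in frame. Cells were plated 10-12 h before compound addition, then incubated 30-36 h at 37C. ONE-Glo luminescence was read; sodium butyrate at 4.5 mM final served as control.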
# * = called active by the depositor; ? = inconclusive; · = no result shown; [ ] = dose if it differs, or a comment. The list is not random: actives were taken first. Their share in the collection is about 7.3%. Calls come from the whole dose curve; as a rule, active = well fitted curve in the direction sought with a large enough effect; inconclusive = small, poorly fitted or top-dose-only effect, or another doubt; inactive = no such curve, though single readings can be large; an effect the other way counts as inactive or inconclusive. Potency is the fitted concentration of half-maximal effect.
SMILES,Rab9 prom act,p53 reactivation,ELG1 genotox,NPC1 prom act,FLuc counter,SMN2 splice enh
CC(C)(C)c1ccc(C(=O)NC(=S)NNC(=O)COc2ccccc2)cc1,?,?,?,22%,?,·
O=C(O)c1cc(-c2ccc3c(c2)OCO3)nc2ccccc12,-7%,9%,4%,9%,8.5µM*,14%
c1ccc(COc2ccc(OCCCn3cncn3)cc2)cc1,2.5µM*,?,4.1µM*,1.6µM*,4.3µM*,10µM*
CCc1ccc(OCC(=O)NNC(=S)NC(=O)C2CC2)c(Br)c1,-2%,5%,?,-1%,9.5µM*,·
Nc1ncnc2c1ncn2[C@@H]1O[C@H](CNCc2ccccc2OCc2ccc(Cl)cc2Cl)[C@@H](O)[C@H]1O,·,-10%,-3%,·,·,·
O=C(O)C1CCN(C(=O)CSc2nc3ccccc3s2)CC1,0%,7%,2%,-3%,?,6%
Cc1occc1-c1nnc(SCC(=O)Nc2nc(C(C)(C)C)cs2)o1,17%,25%,?,21%,4%,2%
COc1cc(/C=N/Nc2ccc(S(N)(=O)=O)cc2)cc(OC)c1OC,1%,0%,4%,-8%,-18%,17%
Oc1ccc2ccccc2c1N=Nc1ccccn1,-27%,-3%,1%,?,15µM*,-79%
Cn1cccc1C(=O)OCc1cc(Cl)cc2c1OCOC2,?,?,?,?,13µM*,7%
O=C(CSc1nccn1-c1ncc(C(F)(F)F)cc1Cl)c1ccc(Cl)cc1,3.5µM*,16%,33%,4µM*,?,7%
Cc1ccc(-c2cn(-c3ccc(Cl)cc3)c(S(=O)(=O)CC(=O)Nc3ccccc3)n2)cc1,·,·,·,·,?,3.2µM*
CS(=O)(=O)c1ccc(Cl)c(C(=O)OCC(=O)NC2CCCCCCC2)c1,1%,-6%,1%,-3%,-5%,·
Cc1nn(-c2ccccc2)cc1/C=N/NC(=O)c1cccs1,23%,3%,13%,1%,?,·
CC(=O)Nc1ccc(NC2=CC(=O)c3ccccc3C2=O)cc1,2µM*,22%,?,?,?,·
Cc1ccc(N=C/C(C(=O)C(F)(F)F)=C(\O)c2cccs2)cc1,1.8µM*,2%,?,1.8µM*,13µM*,?
Nc1[nH][nH]c(=O)c1N=Nc1cccc(Cl)c1,1%,-1%,9%,4%,?,·
O=c1[nH]c(=O)c2nc(-c3ccc(Cl)cc3)cnc2[nH]1,1%,14%,12%,-2%,17µM*,-5%
CC(C)(C)/C(O)=C/c1nc2ccccc2[nH]c1=O,1%,-3%,0%,-1%,0%,2%
NC(=O)C1CCN(c2nc(-c3cccc(N)c3)cs2)CC1,2%,19%,?,3%,?,·
CC(C)c1ccc(NCCC(=O)c2cccs2)cc1,?,?,?,?,12µM*,18%
O=C(c1ccccc1F)N1CCc2ccccc21,-1%,-2%,-4%,-3%,0%,2%
Fc1cccc(/C=N/Nc2cc(N3CCOCC3)ncn2)c1,2µM*,11%,?,1.8µM*,4.8µM*,·
CCN1CCN(C(=O)c2ccc3c(c2)N(Cc2ccccc2F)C(=O)c2ccccc2S3=O)CC1 (stereo unspecified),·,·,·,·,-1%,7%
COc1ccc(/C=N/NC(=O)CSCC(=O)Nc2ccccc2)cc1OC,4%,-6%,1%,0%,-23%,·
COC(=O)[C@H](COC(C)(C)C)NC(=O)O[C@@H]1Cc2cc(OC)ccc2O[C@H]1c1cccc(OC)c1,·,·,·,·,·,-9%
COc1cc(/C=C2\CCc3ccccc3C2=O)cc(OC)c1OC,-2%,21%,0%,1%,?,-35%
COc1ccc(NC(=O)c2onc(C)c2Cl)cc1OC,14%,20%,7%,6%,?,-6%
CCCC#Cc1ccc2c(c1)COc1c3ccccc3nn1-2,0.56µM*,?,?,0.89µM*,1.5µM*,·
Cc1csc(C(C#N)C(=O)c2cc3ccccc3o2)n1 (stereo unspecified),2.8µM*,4%,?,2.8µM*,1.3µM*,11µM*
